Hits are enriched below; roughly 9.2% of the tested compounds scored in any of these assays.
NPC1 promoter act: activates the NPC1 promoter; Huh7 NPC1 promoter luciferase reporter, 24 h; Potency, µM (doses to about 9.22 µM), for inactives: at the top dose activation, hits mostly activators; 320,000 tested, 2.4% active; further: % of control where 0% means no effect; nearly all actives have a fitted effect of over 60% in size
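Compounds in DMSO were transferred onto Huh7 NPC1-luciferase reporter cells pre-incubated 2 h; after 24 h at 37 °C, Amplite reagent was dispensed and luminescence recorded 10 min later.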
ELG1 DNA repair: inhibitors of ELG1-dependent DNA repair in HEK293T cells; HEK293T ELG1-luciferase reporter, luminescence, 16 h; DNA damage induced by 5-fluorouridine; Potency, µM (doses to about 46.1 µM), without a hit: at the top dose activity change, negative = inhibition, hits mostly inhibitors; 330,000 tested, 2.3% active; AID 504467; further: on the % scale 0 is the no-effect control and ±100 the full control effect; nearly all actives have a fitted effect of over 55% in size
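Cells (2,000 per well) received 5-fluorouridine plus test compound or DMSO and were incubated 16 hr at 37 °C, 5% CO2. Luciferase activity was read by luminescence 30 min after ONE-Glo addition; signal suppression marked inhibition of damage-induced ELG1 function.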
FLuc modulator: counter-screen for miR-21 project: firefly luciferase inhibitors or activators; P08659; purified FLuc, Km substrates, luminescence inhibition; Potency, µM (series often up to 57.5 µM), for inactives: at the top dose activity change, negative = inhibition, most hits filed as inhibitors; 360,000 tested, 6.9% active;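 further: plate controls were vehicle for no effect and reference inhibitor for full effect; nearly all actives have a fitted effect of over 55% in size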
Target sequence (P08659 whole entry, looked up): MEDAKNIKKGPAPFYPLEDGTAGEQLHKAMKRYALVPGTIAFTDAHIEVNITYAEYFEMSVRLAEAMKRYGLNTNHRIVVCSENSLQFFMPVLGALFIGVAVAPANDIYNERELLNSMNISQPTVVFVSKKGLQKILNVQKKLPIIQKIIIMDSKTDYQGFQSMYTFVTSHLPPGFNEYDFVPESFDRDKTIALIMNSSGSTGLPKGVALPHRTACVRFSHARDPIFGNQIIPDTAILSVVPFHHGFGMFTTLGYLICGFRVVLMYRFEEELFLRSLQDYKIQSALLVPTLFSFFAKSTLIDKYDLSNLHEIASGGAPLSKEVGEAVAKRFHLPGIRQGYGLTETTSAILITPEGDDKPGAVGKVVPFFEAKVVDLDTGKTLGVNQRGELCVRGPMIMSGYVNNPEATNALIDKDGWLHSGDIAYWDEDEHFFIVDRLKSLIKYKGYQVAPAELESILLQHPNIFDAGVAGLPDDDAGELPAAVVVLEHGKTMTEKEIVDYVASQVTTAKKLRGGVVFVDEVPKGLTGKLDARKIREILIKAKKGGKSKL
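Purified P. pyralis luciferase (10nM final) with 10uM D-luciferin and 10uM ATP (Km levels) in 50mM Tris acetate pH 7.5, 10mM Mg acetate, 0.01% Tween-20, 0.05% BSA; qHTS 6-point titration, ~60 µM downward; luminescence read.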
SMN2 splice up: increases expression of the SMN2 splice variant | Potency, µM (doses to about 46.1 µM), without a hit: top-dose activity change, positive = activation, hits mostly activators | 210,000 tested, 2.8% active | HEK293 SMN2-luciferase splicing reporter, luminescence, 30-36 h; further: % of control where 0% means no effect; nearly all actives have a fitted effect of over 55% in size
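HEK293 cells carry an SMN2 […]–luciferase reporter in which exon 7 inclusion puts luciferase in frame. Cells were plated 10-12 h before compound addition, then incubated 30-36 h at 37C. ONE-Glo luminescence was read; sodium butyrate at 4.5 mM final served as control.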
ELG1 genotoxic: genotoxicity induction in ELG1-luciferase HEK293T cells. Potency, µM (highest dose often 46 µM), inactives show at the highest dose activity change, positive = activation, actives largely listed as activators. HEK293T ELG1-luciferase reporter, luminescence, 16 h. 330,000 tested, 1.3% active. AID 504466; further: % of control where 0% means no effect; nearly all actives have a fitted effect of over 60% in size
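After overnight (16 hr) compound treatment at 37 °C, ELG1-luciferase HEK293T cells were lysed with ONE-Glo; luminescence quantified 30 min later at room temperature.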
Rab9 prom act: activates the Rab9 promoter; Huh7 Rab9 promoter-luciferase reporter, luminescence, 24 h; Potency, µM (top dose mostly 9.22 µM), for the others: at the highest dose activation, negative = inhibition, actives largely listed as activators; 320,000 tested, 2.8% active; further: % of control where 0% means no effect; nearly all actives have a fitted effect of over 60% in size
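Huh7 cells stably carrying a Rab9 promoter-luciferase reporter, 1500 cells per well in OP-MEM I with 10% FBS, treated with compound 24 hours at 37C. Luciferase activity read by luminescence after 10 minutes with Amplite reagent.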
Numbers without * were called inactive; ? = inconclusive; / = not tested or not shown; [ ] = remark or other dose. The call rests on the fitted dose curve; in most records, active means well fitted curve in the direction sought with a large enough effect; inconclusive means small, poorly fitted or top-dose-only effect, or another doubt; inactive means no such curve, though single readings can be large; an effect the other way counts as inactive or inconclusive. Potency means the concentration at half of the fitted maximal effect.

SMILES	NPC1 promoter act	ELG1 DNA repair	FLuc modulator	SMN2 splice up	ELG1 genotoxic	Rab9 prom act
O=C1CCC(C(=O)N(CCO)Cc2ccccc2)CN1CC1CCCCC1 (stereo not given)	2%	8%	3%	/	-1%	12%
CCN(C(=O)COc1ccc(N(C)S(=O)(=O)c2ccc(NC(C)=O)cc2)cc1)C1CCCCC1	/	21µM*	/	/	0%	/
COc1ccc(OC)c(C(=O)COC(=O)c2cccnc2SC)c1	-9%	-18%	-3%	/	0%	-8%
O=C(CSCc1ccc(Cl)cc1)N/N=C/c1ccco1	-2%	-1%	-9%	-13%	?	10%
COC(=O)C1(C)C=C2C(=C(c3ccccc3)C(=O)C2C)CN1 (stereo not given)	/	/	/	-6%	/	/
O=S(=O)(NNc1ccc(Cl)nn1)c1ccc(F)cc1	5%	9%	?	-5%	-2%	19%
OCc1nc2ccc(Cl)cc2[nH]1	-5%	12%	6%	/	0%	-9%
O=C(CNC(=O)c1ccc(F)cc1)OCc1cc(=O)n2nc(C3CCCCC3)sc2n1	/	/	-4%	/	/	/
CSc1nnc2c3ccccc3n(CCc3ccccc3)c2n1	-4%	-6%	-3%	4µM*	-17%	10%
O=S(=O)(c1ccc2nc(-c3ccco3)c(-c3ccco3)nc2c1)N1CCOCC1	0%	16µM*	?	-17%	-6%	5%
CN1CCN(c2ccccc2NC(=O)c2ccc([N+](=O)[O-])o2)CC1	-41%	9.2µM*	1%	/	-22%	-28%
O=c1[nH][nH]c(=O)c2c(NS(=O)(=O)c3ccccc3)cccc12	26%	?	19µM*	25%	?	29%
C/C(=N\NC(=O)c1cc(Br)ccc1O)c1cccs1	2µM*	?	11µM*	18µM*	?	3.5µM*
C/C=C\C=C/C(=O)Nc1cccc(C2=NOC3(C2)C[C@H](C(N)=O)N(C(=O)Cc2ccc([N+](=O)[O-])cc2)C3)c1 (stereo not given in full)	-1%	6%	21µM*	/	8%	1%
COc1ccc(N2CCN(C(=O)CCc3ccccc3)CC2)cc1	-2%	-4%	4%	/	-1%	-3%
CCCC(=O)NNc1c2ccccc2nc2ccccc12	-29%	3%	1%	-8%	-2%	-43%
NC(=O)COc1ccc(NC(=O)OCc2ccccc2)cc1	20%	?	12µM*	21%	?	17%
CCSc1ncccc1-c1nc2ccccc2[nH]1	?	?	?	?	?	29%
O=C(Cn1nnc(-c2ccc(N3CCOCC3)cc2)n1)OC1CCCCC1	-6%	2%	12µM*	-26%	-3%	3%
CCOc1ccc(OCCCCn2cnc3ccccc3c2=O)cc1	6%	16µM*	-10%	-11%	-4%	-4%
CC(=O)c1ccc(N/C=C\C(=O)c2ccc(C)cc2)cc1	2.5µM*	?	1.9µM*	16µM*	8.2µM*	4µM*
CCn1cc(/C=C/C(=O)c2ccc(O)cc2)c(C)n1	?	?	11µM*	/	10µM*	?
CCN(c1ccccc1)S(=O)(=O)c1ccc(C(=O)Nc2nnc(C3CC3)o2)cc1	-15%	10µM*	?	-41%	-19%	-24%
CCCC1(CCC)NC(=O)N(CC(=O)Nc2ccc(Cl)c(S(=O)(=O)N3CCOCC3)c2)C1=O	/	?	/	/	-3%	/
NC(=O)c1ccc(SCC(=O)OCC(=O)NCc2ccco2)c([N+](=O)[O-])c1	0%	15%	3%	/	1%	-5%
SMILES	NPC1 promoter act	ELG1 DNA repair	FLuc modulator	SMN2 splice up	ELG1 genotoxic	Rab9 prom act
Cc1cn(-c2ccc(Br)cc2)[nH]c1=O	27%	?	?	21%	18µM*	18%
Cc1ccc(SCCC(=O)N2CCC(C)CC2)cc1	4.5µM*	?	13µM*	?	?	3.5µM*
CN(C)c1ccc(C(=O)Nc2nnc(C3=COCCO3)o2)cc1	21%	?	-17%	-7%	14%	24%
COc1ccc(NC(=O)c2ccc(OCC3CCCO3)cc2)cc1Cl (stereo not given)	?	?	2.4µM*	/	7%	?
COC(=O)C1CSC(C(=O)OC)N1C(=O)CN1CCN(c2ccc(OC)cc2)CC1 (stereo not given)	-2%	-4%	-3%	0%	3%	14%
CC(=O)Nc1ccc(OCC(O)Cn2c3ccccc3c3ccccc32)c(C)c1 (stereo not given)	-4%	?	-17%	-9%	-14%	-4%
COc1ccc(-c2cc3c(=O)n(CC(=O)NCc4ccc(C)cc4)ncn3n2)cc1	3%	?	-17%	/	?	16%
Cc1nn(C)cc1CN(C)C(=O)c1cc(-c2ccccc2)nc2ccc(Br)cc12	2%	?	21µM*	-11%	-12%	15%
COc1ccc(CN(C)C(=O)Cn2cnc3c(NCc4ccccc4)ncnc32)cc1OC	/	?	/	/	-1%	/
Clc1ccc(-n2nnc(-c3nccs3)n2)cc1Cl	1.6µM*	?	1.9µM*	/	5.2µM*	0.89µM*
O=C(COC(=O)c1ccccc1-c1nc2ccccc2s1)Nc1ccccc1C(F)(F)F	2%	23µM*	-18%	/	-3%	-5%
CCOC(=O)c1sc2nc3c(SCC(=O)O)cc(C(=O)c4ccccc4O)cn3c(=O)c2c1C	18%	11%	2.4µM*	19%	2%	13%
CN1C(=O)/C(=C2\SC(N3CCCCCC3)=NC2=O)c2ccccc21	?	?	2.7µM*	9%	?	3.5µM*
CCCN(CCC)S(=O)(=O)c1ccc(C(=O)Nc2nnc(-c3cc(OC)cc(OC)c3)o2)cc1	-15%	1.5µM*	-1%	-81%	2%	-23%
O=C(Nc1ccc2c(c1)S(=O)(=O)N=C1CCCCCN12)c1ccccc1Cl	-7%	?	-9%	7%	-7%	5%
Cc1ccc(N2C(=O)CS(=O)C(c3ccccc3)C2=O)cc1C (stereo not given)	4%	13%	12µM*	-3%	13%	11%
CCOC(=O)NC(=O)/C(C#N)=C\Nc1ccc(Cl)cc1Cl	-23%	?	13µM*	-8%	16%	?
CN1C(=O)/C(=C/c2cn(CC(=O)N3CCCCC3)c3ccccc23)c2ccccc21	0%	21µM*	?	-3%	-14%	-1%
CCOc1ccc(S(=O)(=O)NCc2cccnc2)cc1C(C)C	-4%	-19%	-5%	/	-10%	-5%

Screening data deposited in PubChem BioAssay by National Center for Advancing Translational Sciences (NCATS).
